High-throughput results deposited in PubChem BioAssay by National Center for Advancing Translational Sciences (NCATS).
GLS inhibitor: blocks human kidney-isoform glutaminase activity. GLS enzymatic activity, qHTS titration. AID 624170. Potency, µM (doses to about 45.5 µM), without a hit: at the highest dose activity change, negative = inhibition, actives largely listed as inhibitors. 410,000 tested, 0.21% active. O94925; further: potency means the concentration at half of the fitted maximal effect; on the % scale 0 is the no-effect control and ±100 the full control effect
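hKGA; 45 mM KH2PO4 pH 8.2 + 0.02% Tween-20; cpd via pin tool; 1 mM Gln soln; GluOx/HRP/Amplex Red; RT 30 min; fluor. t0 & final.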
mIDH1 inhibitor: inhibitors of human mutant IDH1 R132H | O75874 | IDH1-R132H enzyme, NADPH consumption, diaphorase/resazurin fluorescence | Potency, µM (series often up to 76.6 µM), inactives show top-dose activity change, negative = inhibition, hits mostly inhibitors | 390,000 tested, 0.093% active | AID 602179; further: potency means the concentration at half of the fitted maximal effect; on the % scale 0 is the no-effect control and ±100 the full control effect; nearly all actives have a fitted effect of over 65% in size
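IDH1-R132H (0.5 ug/mL dispensed) in pH 7.5 Tris buffer was preincubated 30 min with compound, then given a substrate mix of 0.016 mM NADPH and 2 mM alpha-KG for 80 min at room temperature; remaining NADPH was read by diaphorase/resazurin fluorescence.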
PGK inhibitor: inhibitors of T. brucei phosphoglycerate kinase; PGK/GAPDH coupled, Kinase-Glo luminescence, 60 min; 380,000 tested, 0.043% active; P07378; Potency, µM (highest dose often 57.5 µM), without a hit: top-dose activity change, negative = inhibition, usual class: inhibitors; further: potency means the concentration at half of the fitted maximal effect; on the % scale 0 is the no-effect control and ±100 the full control effect; nearly all actives have a fitted effect of over 60% in size
Target sequence (P07378 whole entry, looked up): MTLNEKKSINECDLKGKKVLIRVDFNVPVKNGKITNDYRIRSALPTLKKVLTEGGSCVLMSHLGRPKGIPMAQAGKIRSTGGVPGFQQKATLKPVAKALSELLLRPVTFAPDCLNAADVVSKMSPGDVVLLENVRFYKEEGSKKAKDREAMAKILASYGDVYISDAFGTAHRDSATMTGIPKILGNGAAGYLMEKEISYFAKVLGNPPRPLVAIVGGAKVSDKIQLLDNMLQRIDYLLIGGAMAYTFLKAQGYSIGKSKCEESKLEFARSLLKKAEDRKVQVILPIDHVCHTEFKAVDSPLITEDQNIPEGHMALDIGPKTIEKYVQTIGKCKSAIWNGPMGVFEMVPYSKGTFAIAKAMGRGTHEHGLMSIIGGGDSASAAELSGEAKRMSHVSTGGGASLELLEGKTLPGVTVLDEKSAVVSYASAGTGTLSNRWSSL
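Recombinant glycosomal PGK reaction used 1,3-bisphosphoglycerate generated in-well by GAPDH (100nM final) in 100mM TEA pH 7.6, 5mM MgCl2, 0.01% Tween-20. After 60 minutes at room temperature, ATP was read by Kinase-Glo Plus luminescence end-point.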
Pin1 inh: inhibitors of human Pin1; Q13526; Pin1 FP peptide displacement, HiFluor488, 10 min; Potency, µM (doses to about 115 µM), for inactives: at the top dose activity, negative = inhibition, actives largely listed as inhibitors; 390,000 tested, 0.009% active; active means well fitted inhibition curve with a large enough effect in the polarisation, with a control signal flat, not every such curve was filed as active; inconclusive means small, poorly fitted or top-dose-only effect, or effect the other way, or a change in a side signal; inactive means no such curve, though single readings can be large or run the other way; the % refers to the polarisation; further: potency means the concentration at half of the fitted maximal effect; on the % scale 0 is the no-effect control and ±100 the full control effect
Target sequence (Q13526 whole entry, looked up): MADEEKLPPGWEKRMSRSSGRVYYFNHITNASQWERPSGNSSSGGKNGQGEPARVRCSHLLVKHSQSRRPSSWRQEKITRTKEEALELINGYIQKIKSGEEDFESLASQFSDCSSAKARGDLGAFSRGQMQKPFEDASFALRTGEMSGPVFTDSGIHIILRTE
IDH1 autofl: counter-screen for mutant IDH1 inhibitors: fluorescence interference | shares compounds with mIDH1 inhibitor | Resorufin detection reagent fluorescence interference, cell-free | inhibition of signal, % at 51.2 µM | 750 tested, under 10 active | AID 623980;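 further: 0% = wells with normal resorufin and full inhibition = wells lacking resorufin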
WT IDH1 inh: selectivity of mutant IDH1 inhibitors: human wild-type IDH1; shares compounds with mIDH1 inhibitor; WT IDH1 enzyme, NADPH diaphorase/resazurin fluorescence; Potency, µM (titrated, usually from 115 µM), for inactives: at the highest dose activity change, negative = inhibition, hits mostly inhibitors; 750 tested, 9% active; AID 623995;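 further: potency means the concentration at half of the fitted maximal effect; 0% = full WT IDH1 enzyme control and full inhibition = no enzyme wells; nearly all actives have a fitted effect of over 55% in size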
IDH1 R132H conf: mutant IDH1 (human) inhibition, confirmed; IDH1 R132H enzyme, NADPH diaphorase/resazurin fluorescence; 750 tested, 83% active; Potency, µM (top dose mostly 76.6 µM), for inactives: top-dose activity change, negative = inhibition, usual class: inhibitors; shares compounds with mIDH1 inhibitor; AID 624002; further: potency means the concentration at half of the fitted maximal effect; nearly all actives have a fitted effect of over 50% in size
* = called active by the depositor. Hits are enriched below; roughly 0.33% of the tested compounds scored in any of these assays. Unless noted, the call rests on the fitted dose curve; in most records, active means well fitted curve in the direction sought with a large enough effect; inconclusive means small, poorly fitted or top-dose-only effect, or another doubt; inactive means no such curve, though single readings can be large; an effect the other way counts as inactive or inconclusive.

Cc1ccc(NC(=O)CN2C(=O)COc3ccc(S(=O)(=O)N4CCCCCC4)cc32)cc1Cl was read as GLS inhibitor 6.8%, mIDH1 inhibitor inconclusive, PGK inhibitor -9.4%, Pin1 inh 27.0%, IDH1 autofl -8.3, WT IDH1 inh 0.3% and IDH1 R132H conf 14.1µM*.
Screening Cc1cccn2c(=O)c(/C=C(\C#N)S(=O)(=O)c3ccccc3)c(N3CCC(C(N)=O)CC3)nc12 returned GLS inhibitor 15.3%, mIDH1 inhibitor inconclusive, PGK inhibitor 6.3%, Pin1 inh inconclusive, IDH1 autofl 0.9, WT IDH1 inh -0.6% and IDH1 R132H conf 39.8µM*.
For COc1cccc(N2C(=O)c3ccccc3C2=O)c1 the results were Pin1 inh 7.8%.
Screening CCOC(=O)c1ccc(N2C(=O)c3n[nH]c(C)c3C2c2ccccc2OC)cc1 (stereo not given) returned GLS inhibitor 0.8%, mIDH1 inhibitor inconclusive, PGK inhibitor -10.9%, Pin1 inh inconclusive, IDH1 autofl -5.5, WT IDH1 inh -2.1% and IDH1 R132H conf 35.5µM*.
Screening O=C(c1ccncc1)N1N=C(c2ccc(Br)cc2)CC1c1ccccc1O (stereo not given) returned GLS inhibitor -31.8%, mIDH1 inhibitor 35.5µM*, PGK inhibitor -4.8%, Pin1 inh 5.4%, IDH1 autofl 0.9, WT IDH1 inh 2.3% and IDH1 R132H conf 15.8µM*.
`CCOC(=O)c1ccc(N2C(=O)c3n[nH]c(-c4ccco4)c3C2c2cccc(OC)c2)cc1` (stereo not given) gave GLS inhibitor 4.4%, mIDH1 inhibitor inconclusive, PGK inhibitor inactive, Pin1 inh 38.2%, IDH1 autofl -1.5, WT IDH1 inh 0.2% and IDH1 R132H conf inconclusive.
O=C1CCc2cc(S(=O)(=O)Nc3ccc(F)c(Cl)c3)ccc2N1 was read as Pin1 inh 0.6%.
`O=C(NCc1ccco1)C(c1cccs1)N(C(=O)Cc1cccs1)c1ccccc1` (stereo not given) gave GLS inhibitor -0.7%, mIDH1 inhibitor inconclusive, PGK inhibitor -1.1%, Pin1 inh 6.7%, IDH1 autofl -11.1, WT IDH1 inh 3.9% and IDH1 R132H conf inconclusive.
`O=C(c1ccccc1O)N(Cc1ccco1)Cc1ccco1` gave Pin1 inh -12.6%.
`Cc1ccc(NC(=O)CN2C(=O)COc3ccc(S(=O)(=O)N4CCCC4)cc32)cc1C` gave GLS inhibitor 2.2%, mIDH1 inhibitor -0.2%, PGK inhibitor 10.7% and Pin1 inh 3.9%.
Screening Cc1ccc(NC(=O)CNc2cccc(S(=O)(=O)N3CCOCC3)c2)cc1F returned GLS inhibitor 0.8%, mIDH1 inhibitor -10.8%, PGK inhibitor -4.9% and Pin1 inh inconclusive.
For Cn1c2ccccc2c(=O)c2c(=O)n(C3CCCCC3)c(-c3cccs3)nc21 the results were GLS inhibitor -4.9%, mIDH1 inhibitor 36.9µM*, PGK inhibitor inactive, Pin1 inh -15.7%, IDH1 autofl 11.9, WT IDH1 inh -21.5% and IDH1 R132H conf 15.8µM*.
Screening O=P(CCCCCCCCCP(=O)(c1ccccc1)c1ccccc1)(c1ccccc1)c1ccccc1 returned GLS inhibitor -7.7%, mIDH1 inhibitor 32.9µM*, PGK inhibitor -1.9%, Pin1 inh 0.2%, IDH1 autofl -9.0, WT IDH1 inh 1.3% and IDH1 R132H conf 22.4µM*.
Cc1ccc(-c2n[nH]c3c2C(c2ccccc2Cl)N(c2ccc(C(=O)O)cc2)C3=O)cc1 (stereo not given) was read as GLS inhibitor 7.08µM*, mIDH1 inhibitor 11.2µM*, PGK inhibitor -18.1%, Pin1 inh -11.0%, IDH1 autofl -11.5, WT IDH1 inh 35.5µM* and IDH1 R132H conf 7.08µM*.
Screening Cc1ccc(N=C2NC(=O)CS2)cc1 returned GLS inhibitor 6.7%, mIDH1 inhibitor 9.8%, PGK inhibitor -2.4% and Pin1 inh 11.8%.
`CN(C)c1ccc(O)c2c1CC1CC3[C@@H](N(C)C)C(=O)C(C(N)=O)=C(O)[C@]3(O)C(=O)C1=C2O` (stereo not given in full) gave GLS inhibitor -0.3%, PGK inhibitor -14.0% and Pin1 inh 2.1%.
Screening Cc1ccsc1CN(C)c1ncnc2ccc(-c3ccc4c(c3)OCO4)cc12 returned Pin1 inh 13.9%.
Cc1ccc(C(C(=O)NC2CCCC2)N(C(=O)Cc2cccs2)c2ccc(C)c(C)c2)o1 (stereo not given) was read as GLS inhibitor -19.5%, mIDH1 inhibitor 5.21µM*, PGK inhibitor -9.7%, Pin1 inh 18.5%, IDH1 autofl -0.8, WT IDH1 inh 3.7% and IDH1 R132H conf 4.47µM*.
`CCOc1ccc(N(C(=O)Cn2nnc3ccccc32)C(C(=O)NCc2ccccc2)c2ccc(OC)cc2)cc1` (stereo not given) gave GLS inhibitor 5.6%, mIDH1 inhibitor -2.6%, PGK inhibitor 1.5% and Pin1 inh 2.9%.
COc1ccc(C2C(C#N)=C(SCC(=O)Nc3ccc(C)cc3)NC3=C2C(=O)CC(C)(C)C3)cc1 (stereo not given) was read as GLS inhibitor 1.0%, mIDH1 inhibitor 13.1µM*, PGK inhibitor -1.2%, Pin1 inh 27.8%, IDH1 autofl -3.7, WT IDH1 inh 8.1% and IDH1 R132H conf 7.08µM*.
Cc1ccc(-c2n[nH]c3c2C(c2cccs2)N(c2ccc(Cl)cc2)C3=O)cc1 (stereo not given) was read as GLS inhibitor 3.3%, mIDH1 inhibitor 0.0%, PGK inhibitor -7.4% and Pin1 inh 12.6%.
Cc1ccc(S(=O)(=O)/C(C#N)=C/c2c(N3CCC(C(N)=O)CC3)nc3c(C)cccn3c2=O)cc1 was read as GLS inhibitor inconclusive, mIDH1 inhibitor inconclusive, PGK inhibitor -3.1% and Pin1 inh inconclusive.
Screening C[C@@H]1CN([C@H](C)CO)S(=O)(=O)c2ccc(C#Cc3ccccc3F)cc2O[C@H]1CN(C)C(=O)c1ccc2c(c1)OCO2 returned GLS inhibitor -1.7%, mIDH1 inhibitor inconclusive, PGK inhibitor inactive, IDH1 autofl -1.4, WT IDH1 inh 4.5% and IDH1 R132H conf 5.62µM*.
